This note sets out measurements from PubChem BioAssay.

Molecules are shown by their SMILES. Records with an inconclusive call do not appear. Active and inactive are the calls of the source.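 How the source made its calls, unless noted: active means viability at or below 10% of carrier control in both of two separate runs; inconclusive means viability at or below 10% in only one of the two runs; inactive means the rest.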

A short description of test [1]: Her2 expression decrease, cell viability multiplex – SKBR3 breast tumor cells, AlphaScreen, ATP viability, primary screen (AID 461;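 active means Her2 level under about 52% in both replicate screens, with viability over 70% of control, limit read from the data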;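 on Her2 level: lower value means less Her2 protein in the cells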;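 on viability: percent of carrier control wells set as 100% viability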). The conditions noted are these: SKBR3 Her2 protein level, 18-24 h, measured here: SKBR3 viability, ATP luminescence, at 10 µM.
In test [2] the target is Receptor tyrosine-protein kinase erbB-2 (Homo sapiens) (UniProt P04626). The description is as above. The following applies: 18-24 h, at 10 µM, stronger effect = lower value.
Sequence of Receptor tyrosine-protein kinase erbB-2 (Homo sapiens) (P04626 whole entry, looked up): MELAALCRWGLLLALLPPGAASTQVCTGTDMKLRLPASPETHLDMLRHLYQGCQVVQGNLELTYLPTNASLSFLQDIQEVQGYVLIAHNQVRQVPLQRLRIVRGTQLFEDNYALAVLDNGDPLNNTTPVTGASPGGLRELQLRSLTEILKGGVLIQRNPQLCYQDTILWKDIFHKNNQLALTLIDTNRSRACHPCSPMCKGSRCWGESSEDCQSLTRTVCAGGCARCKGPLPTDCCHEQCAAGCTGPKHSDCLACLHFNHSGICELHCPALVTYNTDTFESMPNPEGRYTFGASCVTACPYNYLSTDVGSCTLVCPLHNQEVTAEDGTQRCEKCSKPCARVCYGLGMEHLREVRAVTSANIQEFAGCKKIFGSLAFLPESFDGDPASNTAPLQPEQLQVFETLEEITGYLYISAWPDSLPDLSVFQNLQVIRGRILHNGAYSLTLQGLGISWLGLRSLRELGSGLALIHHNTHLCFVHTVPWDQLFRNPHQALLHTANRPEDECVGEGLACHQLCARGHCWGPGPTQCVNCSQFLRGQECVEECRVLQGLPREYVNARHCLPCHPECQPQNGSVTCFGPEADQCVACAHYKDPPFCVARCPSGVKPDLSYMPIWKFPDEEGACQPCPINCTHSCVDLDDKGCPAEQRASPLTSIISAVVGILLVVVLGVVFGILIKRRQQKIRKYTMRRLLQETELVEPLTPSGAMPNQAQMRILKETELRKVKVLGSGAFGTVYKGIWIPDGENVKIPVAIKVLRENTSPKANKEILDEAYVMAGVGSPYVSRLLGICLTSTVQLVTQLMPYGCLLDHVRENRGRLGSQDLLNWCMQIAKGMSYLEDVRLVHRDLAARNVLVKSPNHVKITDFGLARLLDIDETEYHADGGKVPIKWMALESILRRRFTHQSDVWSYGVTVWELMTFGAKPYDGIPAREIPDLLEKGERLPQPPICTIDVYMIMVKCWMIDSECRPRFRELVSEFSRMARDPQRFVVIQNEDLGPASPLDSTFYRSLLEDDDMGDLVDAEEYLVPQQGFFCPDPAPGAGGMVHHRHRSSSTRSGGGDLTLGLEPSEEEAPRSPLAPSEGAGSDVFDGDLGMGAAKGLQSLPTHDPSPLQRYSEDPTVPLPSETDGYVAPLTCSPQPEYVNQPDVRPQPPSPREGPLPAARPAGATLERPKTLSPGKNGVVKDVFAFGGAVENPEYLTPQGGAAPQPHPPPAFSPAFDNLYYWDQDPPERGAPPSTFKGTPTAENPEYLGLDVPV
A short description of test [3]: reduced viability of SK-BR-3 breast cancer cells – cell-based, 24 h, human, pilot screen (AID 572).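 Further: compound exposure lasted between 18 and 24 h rather than exactly 24 h; 100% = carrier-treated control wells.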 The conditions noted are these: SK-BR-3 viability, CellTiter-Glo luminescence, at 10 µM, stronger effect = lower value.
Test [4] is described as follows: HUVEC growth inhibition – cell-based, human, primary screen (AID 575;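 active means viability at or below 30% in both replicate assays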;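 further: 100% = median of untreated cell wells with 0.1% DMSO on each plate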). The conditions noted are these: HUVEC proliferation, CellTiter-Glo luminescence, 72 h; at 10 µM; stronger effect = lower value. A general note: Cellular ATP, detected with luciferase, serves as a proxy for viable cell number.
Test [5] is described as follows: H69AR cell proliferation blockers – human, duplicate replicates, primary screen (AID 580;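 active means viability at or under a set limit in both replicates, limit being median viability minus 3 SD, cut at about 48% in these data, passing the limit was not always enough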;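 further: 100% = mean luminescence of untreated wells and 0% = no signal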). The following applies: H69AR lung tumor cells viability, ATP luminescence, 72 h; at 10 µM; stronger effect = lower value.
A short description of test [6]: MRP1 drug-resistance reversers in H69AR cells – cell-based, doxorubicin co-treatment, pilot screen (AID 601;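 active means viability loss from added drug above about 55%, and viability with drug at most 40%, in both replicates, limit read from the data, passing the limit was not always enough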). The conditions noted are these: CellTiter-Glo, 72 h, at 10 µM; for differential viability (reversal): stronger effect = higher value.
A short description of test [7]: yeast transport mutant growth inhibition pilot in 384-well plates, post-Golgi transport modulator project (AID 636; in the data active means inhibition above about 31%). The following applies: absorbance 615 nm, about 18 h, stronger effect = higher value.
The nature of test [8]: growth suppression of yeast trafficking mutant, preliminary HTS, modulators of trafficking downstream of Golgi apparatus project, 1536-format plate, OD 615 nm (AID 637; in the data active means inhibition above about 30%). The conditions noted are these: yeast transport mutant growth, absorbance 615 nm, 18 h; stronger effect = higher value.
Test [9] is described as follows: S. cerevisiae growth inhibition in permissive medium (OD615), pilot counter-assay for S. cerevisiae lifespan shortening project, permissive growth control (AID 705;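 active means growth inhibition above 25% in both replicates, a cutoff set 3 SD above the mean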). The following applies: OD615, 24 h, at 10 µM, stronger effect = higher value.
Test [10] in a line: S. cerevisiae growth inhibition in restrictive medium, OD615, pilot screen, restrictive growth control, yeast lifespan reduction project (AID 706;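 active means growth inhibition above a set limit, 3 SD over mean compound inhibition, in both replicates, cut at about 43% in these data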;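 further: modified DeaD lifespan yeast strain shifted to restrictive glucose medium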). The following applies: OD615, 48 h, at 10 µM, stronger effect = higher value.
The nature of test [11]: doxorubicin toxicity protection in MRP-1 cells – H69AR cells, CellTiter-Glo, duplicate, MRP-1 activator project, pilot screen (AID 807;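 active means viability increase at or above a cutoff of the median across tested compounds plus 3 SD, cut at about 8.5% in these data, passing the limit was not always enough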;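 further: compound pretreatment 18-22 h then 72 h combined with doxorubicin; 0% = doxorubicin alone and 100% = vehicle without doxorubicin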). The conditions noted are these: H69AR viability with doxorubicin, CellTiter-Glo luminescence; at 10 µM; stronger effect = higher value.
Test [12] is described as follows: viability of HCT116 without oncogenic beta-catenin – human colon tumor cells, pilot screen (AID 823;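 active means cell viability at or below a set limit in both duplicate runs, the limit being the all-compound median minus 4 SD, cut at about 23% in these data, passing the limit was not always enough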;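 further: 0% = wells killed by 20 µM Hyamine and 100% = untreated DMSO cell wells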). The conditions noted are these: HCT116 beta-catenin knockout viability, CellTiter-Glo, 60 h; at 10 µM; stronger effect = lower value.
Test [13] can be described thus: viability of PTEN-null HCT116 cells – cell-based, HCT116 clonal line, CellTiter-Glo, pilot screen (AID 824;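 active means viability at or below 27.92% in each of two runs, the all-compound median minus 4 SD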;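 further: 0% = 20 µM Hyamine control and 100% = vehicle cell control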). The conditions noted are these: HCT116 PTEN-deleted viability, 60 h, at 10 µM, stronger effect = lower value.
Test [14] can be described thus: RAM pathway blockade in budding yeast – dse1pr::URA3 reporter, 5-FOA selection, pilot screen (AID 869;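 active means inhibition over a set limit, the all-compound mean plus 3 SD, in both replicate runs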;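 further: 0% = DMSO wells with no growth and 100% = 10 µM 1-NA-PP1 with full growth; RAM network block rescues cells from 5-FOA so hits raise OD615 growth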). The following applies: S. cerevisiae dse1pr::URA3 5-FOA growth, OD615, 2 d; at 10 µM; stronger effect = higher value; strain carries analog-sensitive mutant Cbk1 kinase.
Test [15] can be described thus: RAM signaling pathway blockade in yeast – S. cerevisiae, Pdr1DBD-CYC8 efflux-inhibited sensitized strain, primary screen (AID 1298;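 active means RAM network inhibition above 8.4% in each of two replicates, 3 SD over the compound average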;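 further: 0% = DMSO untreated cells without growth and 100% = 10 µM 1-NA-PP1 full growth; higher means more yeast growth rescued from 5-FOA killing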). The following applies: S. cerevisiae cbk1-as DSE1-URA3 strain, 5-FOA growth OD615, 2 d; at 50 µM; stronger effect = higher value.
Setting [16] is: H69AR cells + 2 uM doxorubicin, measured here: viability with 2 uM doxorubicin, stronger effect = lower value.
[17] abbreviates: H69AR cells, compound alone cytotoxicity.

The viability is a read-out of living cells in per cent, often relative to untreated cells. As usually defined, the inhibition is the relative decrease from the control value, in per cent. Consider `Cc1ccc(N=Cc2ccc[nH]2)c(O)c1`, for which the viability in test [1] was 96%; in test [3], 96% (inactive); in test [4], 76.8% (inactive); in [5] it was 81.9% (inactive); in test [6] (setting [16]), 96.4%; in test [6] (setting [17]), 81.9%. The viability in test [12] is 71.8% (inactive); in test [13] it was 88.4% (inactive). For the same compound, in test [2], the Her2 level is 88.5% (inactive). Moreover, the differential viability (reversal) in [6] (H69AR cells + 2 uM doxorubicin) is -14.5% (inactive). Further, the inhibition in test [7] is -2.56% (inactive); in test [8] it was 0.5% (inactive); in test [14], 1.36% (inactive). Besides, the figures for the growth inhibition in [9] and in [10] were -20.2% (inactive) and -5.83% (inactive), respectively. In [11], the viability increase was -4.28% (inactive). In test [15], the RAM network inhibition was 0.26% (inactive).

Take `CCN(C(=O)c1cc(Cl)ccc1OC)c1ccccc1`: the viability in test [1] is 91.5%; in [3] it was 91.5% (inactive); in test [4], 95.6% (inactive); in test [5], 103% (inactive); in test [6] (setting [16]) it was 101%; in [6] (setting [17]), 103%. Besides, the viability was 89.5% (inactive) in [12] and 90% (inactive) in test [13]. Moreover, the Her2 level in test [2] was 110% (inactive). In addition, the differential viability (reversal) in test [6] (H69AR cells + 2 uM doxorubicin) is 2.06% (inactive). Also, the inhibition in test [7] was 1.04% (inactive); in test [8], -10.3% (inactive); in [14] it was 2.85% (inactive). The growth inhibition in test [9] is -16.1% (inactive); in test [10], -19.6% (inactive). Also, the viability increase in test [11] was -2.05% (inactive). The RAM network inhibition in test [15] is 3.26% (inactive).

Take `CN(C)CCCN1C(=O)CSC1c1ccccc1` (stereo not drawn): the viability in [1] was 100%; in test [3], 100% (inactive); in [4], 91.6% (inactive); in test [5], 94.4% (inactive); in [6] (setting [16]), 90.1%; in [6] (setting [17]), 94.4%. For the same compound, the viability in [12] is 104% (inactive); in test [13], 101% (inactive). In addition, the Her2 level in test [2] is 99% (inactive). In test [6] (H69AR cells + 2 uM doxorubicin), the differential viability (reversal) is 4.35% (inactive). The values for the inhibition in test [7], in test [8] and in [14] were -4.67% (inactive), -1.83% (inactive) and 1.47% (inactive), respectively. The results for the growth inhibition in test [9] and in test [10] were -2.19% (inactive) and -1.53% (inactive), respectively. Moreover, the viability increase in test [11] is -0.9% (inactive). The RAM network inhibition in [15] is 0.73% (inactive).

Consider `O=c1oc2c3c4c(cc2cc1-c1nc2ccccc2[nH]1)CCCN4CCC3`, for which the viability was 79.5% in test [1]; 79.5% (inactive) in [3]; 71.7% (inactive) in test [4]; 83.3% (inactive) in test [5]; 80.7% in test [6] (setting [16]); 83.3% in test [6] (setting [17]). Further, the figures for the viability in test [12] and in test [13] were 87.2% (inactive) and 89.7% (inactive), respectively. The Her2 level in [2] is 65.5% (inactive). Further, the differential viability (reversal) in [6] (H69AR cells + 2 uM doxorubicin) is 2.58% (inactive). Further, the inhibition in test [7] is -1.95% (inactive); in [8], 6% (inactive); in test [14], 1.73% (inactive). Also, the growth inhibition in test [9] is 4.75% (inactive); in test [10] it was -0.465% (inactive). Besides, the viability increase in test [11] was -5.62% (inactive). Moreover, in [15], the RAM network inhibition was 2.41% (inactive).

`CCOC(=O)c1ccc2ncc(C(=O)OCC)c(NCCN(C)C)c2c1`: the viability was 84% in [1]; 84% (inactive) in test [3]; 102% (inactive) in [4]; 91.8% (inactive) in test [5]; 81.2% in [6] (setting [16]); 91.8% in test [6] (setting [17]). In addition, the viability in test [12] was 95.8% (inactive); in [13], 94.8% (inactive). Moreover, the Her2 level in test [2] is 99.5% (inactive). In test [6] (H69AR cells + 2 uM doxorubicin), the differential viability (reversal) is 10.6% (inactive). In addition, the inhibition in test [7] was -0.8% (inactive); in [8] it was 1.83% (inactive); in [14] it was 2.64% (inactive). Besides, the growth inhibition is -4.69% (inactive) in test [9] and 2.56% (inactive) in [10]. Moreover, the viability increase in test [11] was -1.02% (inactive). The RAM network inhibition in test [15] is 2.56% (inactive).

Consider `CN1CCN(C2=C(Cl)C(=O)N(c3cccc(Cl)c3)C2=O)CC1`, for which the viability in test [1] was 80.5%; in test [3], 80.5% (inactive); in test [4], 87.7% (inactive); in [5], 85% (inactive); in test [6] (setting [16]), 80.5%; in [6] (setting [17]), 85%. In addition, the results for the viability in [12] and in test [13] were 96.3% (inactive) and 104% (inactive), respectively. For the same compound, the Her2 level in [2] was 96.5% (inactive). In addition, in test [6] (H69AR cells + 2 uM doxorubicin), the differential viability (reversal) was 4.44% (inactive). In addition, the inhibition was 0.26% (inactive) in [7], 5.67% (inactive) in test [8] and 0.75% (inactive) in [14]. In addition, the values for the growth inhibition in test [9] and in test [10] were -16.8% (inactive) and -5.5% (inactive), respectively. The viability increase in [11] is -1.68% (inactive). Also, the RAM network inhibition in test [15] was 2.62% (inactive).

Consider `Cc1cc(C)c(NC(=O)CSc2nc3c(c(=O)n2C)SC(C)C3)c(C)c1` (stereo not drawn), for which the viability in test [1] was 93.5%; in test [3] it was 93.5% (inactive); in test [4], 96.7% (inactive); in test [5], 90% (inactive); in test [6] (setting [16]), 96.2%; in [6] (setting [17]) it was 90%. The viability in [12] was 85.7% (inactive); in test [13] it was 77.5% (inactive). The Her2 level in test [2] is 118% (inactive). In addition, the differential viability (reversal) in test [6] (H69AR cells + 2 uM doxorubicin) is -6.17% (inactive). The inhibition in [7] is -2.67% (inactive); in test [8], 10% (inactive); in [14], 1.58% (inactive). Moreover, the growth inhibition in test [9] was -7.85% (inactive); in test [10] it was -17.5% (inactive). Besides, the viability increase in test [11] is -0.13% (inactive). The RAM network inhibition in test [15] was 4.95% (inactive).

As to `COc1ccc(C2CC(c3ccc(Cl)cc3Cl)Nc3nc(N)nn32)cc1` (stereo not drawn), the viability is 94% in test [1]; 94% (inactive) in test [3]; 115% (inactive) in [4]; 94% (inactive) in test [5]; 90.2% in test [6] (setting [16]); 94% in test [6] (setting [17]). For the same compound, the results for the viability in test [12] and in [13] were 85.3% (inactive) and 73.3% (inactive), respectively. Besides, the Her2 level in [2] is 92% (inactive). The differential viability (reversal) in test [6] (H69AR cells + 2 uM doxorubicin) is 3.8% (inactive). Also, the results for the inhibition in [7], in [8] and in test [14] were -1.67% (inactive), -0.5% (inactive) and 2.17% (inactive), respectively. Further, the growth inhibition is 12.9% (inactive) in test [9] and 31.5% (inactive) in test [10]. Further, the viability increase in [11] is 0.19% (inactive). Also, the RAM network inhibition in [15] is 8.01% (inactive).

As for `Cc1nc2c(-c3ccc(F)cc3)c(C)nn2c(C)c1CCC(=O)NC(C)CCc1ccco1` (stereo not drawn), the viability in test [1] was 102%; in [3] it was 102% (inactive); in [4], 63.1% (inactive); in test [5] it was 91.2% (inactive); in test [6] (setting [16]) it was 80.9%; in test [6] (setting [17]), 91.2%. Besides, the results for the viability in [12] and in test [13] were 75% (inactive) and 82.3% (inactive), respectively. Besides, the Her2 level in [2] was 59% (inactive). The differential viability (reversal) in test [6] (H69AR cells + 2 uM doxorubicin) is 10.4% (inactive). Besides, the inhibition in [7] was -0.64% (inactive); in test [8], 7.83% (inactive); in test [14], 0.865% (inactive). Moreover, the growth inhibition in test [9] was 2.17% (inactive); in test [10], -4.76% (inactive). For the same compound, the viability increase in [11] is -1.56% (inactive). The RAM network inhibition in test [15] is 1.03% (inactive).
